Screening results: PubChem, National Center for Advancing Translational Sciences (NCATS)
Luc counter: blocks Kinase-Glo luciferase, a counter-screen artifact | Kinase-Glo luciferase, ATP luminescence, 8 min | AID 1379 | hit rate 0.28% among 200,000 | Potency, µM (titrated, usually from 38.3 µM), hits mostly inhibitors | Q27757; also: nearly all actives have a fitted effect of over 60% in size
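Recombinant Kinase-Glo luciferase, 10 uM ATP (linear range), luciferin; imidazole pH 7.2 / KCl / MgCl2 / Tween / BSA buffer; 8 min RT; luminescence.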
Tau fluor counter: counter-screen for tau fibril formation inhibitors | tau K18 P301L Alexa594 fluorescence, heparin fibrillization | Potency, µM (doses to about 57.7 µM) | hit rate 0.93% among 280,000; also: nearly all actives have a fitted effect of over 55% in size
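Human K18 P301L tau (15 uM unlabeled plus 0.24 uM Alexa 594-labeled, final) in 100 mM sodium acetate pH 7 was mixed with compound and 20 uM heparin and incubated 6 hr at 37 C.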
Tau FP inhib: inhibitors of human tau fibril formation. P10636. K18 P301L tau heparin fibrillization, Alexa594 FP, 6 h. Potency, µM (top dose mostly 57.7 µM), most hits filed as inhibitors. hit rate 0.39% among 280,000. AID 1468; also: nearly all actives have a fitted effect of over 55% in size
Target sequence (P10636 561-689 P618L limits assumed): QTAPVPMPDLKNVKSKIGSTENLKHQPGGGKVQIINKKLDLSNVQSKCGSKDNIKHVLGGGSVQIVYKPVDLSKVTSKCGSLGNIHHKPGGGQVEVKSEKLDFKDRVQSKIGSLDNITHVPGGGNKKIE
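K18 P301L tau (15 uM unlabeled/0.24 uM Alexa 594-labeled, final) + compound + heparin 20 uM final; 100 mM NaOAc pH 7; 6 hr 37 C; ThT 30 uM final added, 1 hr RT; FP ex 555/em 632 nm.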
Tau fibril ThT: inhibitors of human tau fibril formation, thioflavin T binding | hit rate 2.1% among 270,000 | Potency, µM (series often up to 57.4 µM), hits mostly inhibitors | recombinant tau K18 P301L (four-repeat tau fragment), heparin-induced fibrillization, ThT fluorescence; also: nearly all actives have a fitted effect of over 55% in size
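K18 P301L tau (15 uM + 0.24 uM Alexa 594-tagged), heparin 20 uM, NaOAc pH 7, 6 h 37 C; ThT 30 uM, 1 h RT, ex 450/em 510 nm.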
NPSR antag: antagonists of human neuropeptide S receptor cAMP signaling; AID 1461; hit rate 1% among 220,000; Potency, µM (titrated, usually from 38.3 µM), hits mostly inhibitors; CHO-NPSR cells, cAMP TR-FRET, antagonist mode; also: nearly all actives have a fitted effect of over 50% in size
Target sequence (Q6W5P4 whole entry, looked up): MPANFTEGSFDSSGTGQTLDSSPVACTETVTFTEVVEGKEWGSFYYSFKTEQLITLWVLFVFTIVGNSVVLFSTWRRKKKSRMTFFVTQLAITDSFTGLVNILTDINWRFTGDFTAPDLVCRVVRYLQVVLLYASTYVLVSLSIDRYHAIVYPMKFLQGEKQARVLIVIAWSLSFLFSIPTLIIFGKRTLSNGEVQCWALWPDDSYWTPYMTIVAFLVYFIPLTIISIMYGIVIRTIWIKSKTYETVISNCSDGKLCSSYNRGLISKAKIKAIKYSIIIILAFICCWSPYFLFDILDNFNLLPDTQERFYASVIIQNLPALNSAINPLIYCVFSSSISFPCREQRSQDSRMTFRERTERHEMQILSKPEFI
Numbers stand for hits; . = inactive; ? = inconclusive; / = not tested or not shown; [ ] = another dose, or the depositor's remark. Sampled rows, rich in hits. Any-hit rate of the full collection: about 3.3%. Calls follow the shape of the dose curve; as a rule, active = well fitted curve in the direction sought with a large enough effect; inconclusive = small, poorly fitted or top-dose-only effect, or another doubt; inactive = no such curve, though single readings can be large; an effect the other way counts as inactive or inconclusive.

SMILES	Luc counter	Tau fluor counter	Tau FP inhib	Tau fibril ThT	NPSR antag
O=[N+]([O-])c1ccc(NCCCN2CCOCC2)c([N+](=O)[O-])c1	.	.	.	?	.
COc1ccc(NC(=O)CSc2nnc(-c3cccs3)n2C)cc1OC	.	.	.	.	.
Cc1[nH]c2ccccc2c1C1(O)C(=O)N(Cc2ccccc2)c2ccc(Br)cc21 (stereo unspecified)	/	11.2µM[quencher]	.	?	/
C1CCC(N=C(NC23CC4CC(CC(C4)C2)C3)N2CCOCC2)CC1	.	.	.	.	.
O=C(O)C1=CC(=C(c2ccc(O)c(C(=O)O)c2)c2ccc(O)c(C(=O)O)c2)C=CC1=O	.	?	?	32µM	.
COc1ccc(-c2[nH]nc3c2C(c2ccccc2OC(=O)N2CCOCC2)C(C#N)=C(N)O3)cc1 (stereo unspecified)	.	.	.	.	.
CCCNC(=O)c1ccc(-n2c(-c3ccccc3)cc3c2CCC(C)C3)cc1 (stereo unspecified)	/	?	13µM	.	/
O=[N+]([O-])c1cc(S(=O)(=O)N2CCCCCC2)ccc1F	.	?	.	16µM	?
CCN(CC)c1cc2c(cc1F)c(=O)c(S(=O)(=O)c1cc(C)ccc1C)cn2Cc1ccccc1	/	.	.	.	/
O=c1cc(-c2ccc(O)c(O)c2)oc2ccccc12	.	?	?	18µM	/
Nc1ccc2oc3ccc(N)cc3c(=O)c2c1	.	.	.	14µM	.
O=C(N/N=C/c1cc2c(cc1Br)OCO2)c1ccccn1	/	.	.	.	.
O=C(Nc1cccc(Cl)c1)Nc1csc([N+](=O)[O-])c1	/	8.9µM[quencher]	?	16µM	?
O=C1C(Cl)=C(NC2CCc3ccccc32)C(=O)c2ncccc21 (stereo unspecified)	.	?	?	12.6µM	/
CCOC(=O)CC1=C(C(=O)OCC)C(c2cc(OC)c(OC)cc2OC)C(C#N)=C(N)O1 (stereo unspecified)	.	.	.	.	.
CN(C(=O)CSc1nc(-c2ccccc2)no1)c1ccc(F)cc1	/	.	?	.	/
Cc1ccc(NS(=O)(=O)c2cccc(C(=O)NCC3(N(C)C)CCCCC3)c2)cc1	.	.	.	.	10µM
CCc1cc2c(=O)c(-c3ccc4c(c3)OCCO4)coc2c(CN2CCCCC2C)c1O (stereo unspecified)	.	?	.	?	10µM
CCN(CC)c1ccc(/C=N/NC(=O)c2ccc3nc[nH]c3c2)c(O)c1	/	14µM[quencher]	.	/	.
C=C/C(C)=C/[C@@]1(C)SC(=O)C(C)=C1O	.	.	.	.	.
Oc1cc(O)c2c(c1)O[C@H](c1ccc(O)c(O)c1)[C@H](O)C2	.	/	/	/	/
COc1ccc(-c2cc(=O)c3ccccc3o2)cc1OC	.	.	.	?	/
COc1cc(/C=C/C(=O)N2C(=O)c3cccc(N)c3C2=O)cc(OC)c1OC	.	.	?	?	.
CC(C)(C)C(=O)Nc1ccc(-c2nc3ccccc3s2)cc1	/	.	.	.	/
C=CC[C@@H]1C=C[C@@H](O/N=C2/C[C@@H](O)[C@@H](O)[C@@H]3[C@@H]4C(=O)N(CC)C(=O)[C@H]4CC[C@@H]23)[C@@H](CO)O1	/	.[11.6 µM]	.[11.6 µM]	.[11.5 µM]	/
SMILES	Luc counter	Tau fluor counter	Tau FP inhib	Tau fibril ThT	NPSR antag
CCOC(=O)c1sc2ncc([N+](=O)[O-])cc2c1N	/	.	.	7.9µM	.
O=C(N/N=C/c1cccc(Oc2ccc([N+](=O)[O-])cc2[N+](=O)[O-])c1)c1cncc(Br)c1	.	8.9µM[quencher]	.	?	?
O=C(Oc1cc(Cl)ccc1Cl)c1ccc(N2CCOCC2)c([N+](=O)[O-])c1	.	?	.	16µM	.
Nc1nc(N)c(N=Nc2ccc(C(=O)O)cc2)c(N)n1	/	.	.	14µM	.
Oc1ccc(-c2nc3c4c(ncn3n2)-c2ccccc2CC42CCCC2)cc1	.	?	22µM	.	.
COC1C(O)CC(=O)OC(C)C/C=C/C=C/[C@@H](OC2CCC(N(C)C)C(C)O2)C(C)C[C@@H](CC=O)[C@@H]1O[C@H]1OC(C)[C@H](O[C@@H]2C[C@@](C)(O)C(O)C(C)O2)C(N(C)C)C1O (stereo partly specified)	.	.	.	.	/
O=C1NC(=O)c2cc(Nc3ccccc3)c(Nc3ccccc3)cc21	.	14µM[quencher]	.	14µM	13µM
Cc1ccc(NC(=O)c2ccc(NCCCN3CCOCC3)c([N+](=O)[O-])c2)cc1Cl	.	?	.	13µM	.
Cc1ccc(S(=O)(=O)Nc2ccc(N=Nc3ccc(O)cc3)cc2)cc1	.	18µM[quencher]	?	14µM	.
Clc1ccc2[nH]c3c(c2c1)CCc1cn[nH]c1-3	.	8.91µM[quencher]	.	?	.
CS(=O)(=O)c1ncc(Cl)c(C(=O)Nc2ccc3ccccc3c2)n1	.	.	.	?	10µM
O=C1c2ccccc2-c2n[nH]c(=O)c3ccc(N4CCCCC4)c1c23	.	?	.	14µM	.
CCOC(=O)c1ccc(NC(=O)CN2Cc3ccccc3C2=O)cc1	/	.	.	.	/
CN=c1scc(-c2ccccc2F)n1/N=C/c1ccc[nH]1	11µM	?	.	?	.
COc1ccc(S(=O)(=O)c2ccc(OC)cc2)cc1	.	.	.	.	.
O=C(Nc1cccc(-c2nc3ccccc3s2)c1)c1cccs1	.	?	22µM	?	.
C#CCN1C(=O)S/C(=C/C=C/c2ccc(N(C)C)cc2)C1=O	.	.	?	1.6µM	.
Cc1cc(C)c2nc3sc(C(=O)N4CCOCC4)c(N)c3cc2c1	/	?	.	?	.
CN(C)c1ccc(C(CNC(=O)c2ccc(C(C)(C)C)cc2)N2CCCC2)cc1 (stereo unspecified)	/	.	.	.	/
CCOc1ccc(OCC(=O)Nc2nccs2)cc1	11µM	.	.	.	.
CN(C)c1ccc2c(O)cc(=O)n(C)c2c1	.	.	22.4µM	25.1µM	?
Oc1ccc(C2Oc3cc(O)cc(O)c3CC2O)cc1 (stereo unspecified)	.	.	.	.	/
O=C(/C=C/c1cccc(F)c1)N1CCN(c2ccccn2)CC1	/	.	.	.	.
O=C(CNC(=O)c1ccc(Cl)cc1)OCc1cc(=O)n2nc(C3CC3)sc2n1	/	.	.	.	/
O=[N+]([O-])c1cc(Cl)ccc1N1CCCCC1	.	.	.	.	.
Cc1ccnc(NC(=O)c2ccc3c(c2)OCO3)c1	13µM	.	.	.	.
O=C(NCCc1ccccc1)c1nn(-c2ccc(F)cc2)nc1CO	/	.	.	.	/
CN(C)CCN(C(=O)c1ccc(S(=O)(=O)N(C)c2ccccc2)cc1)c1nc2cc3c(cc2s1)OCCO3	/	.	.	/	.
COc1ccc2c(c1)C(=O)[C@@H](OC(=O)Nc1cc(OC)c(OC)c(OC)c1)[C@H](c1ccc(OC)c(Br)c1)O2	.	.	.	.	/
COCCCNC(=O)c1c[nH]c2ccc(S(=O)(=O)N3CCC(C)CC3)cc2c1=O	/	.	?	.	.
